# Compound activity (PubChem BioAssay)
# EWS-Fli block: EWS/Fli transcriptional activity inhibition. A673 NR0B1-luciferase reporter, viability-normalised. inhibition, % at 12.6 µM. 350,000 compounds, 0.67% hits;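 active = mean inhibition of at least 50% after viability correction, with every replicate also passing that limit; inconclusive = mean reaches 50% but only one of two replicates passes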;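 note: firefly luciferase signal divided by Alamar Blue viability fluorescence both relative to DMSO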
# LGR2 antag: inhibitors of bursicon-induced Drosophila LGR2 receptor cAMP signaling; HEK293 LGR2, CRE-luciferase, bursicon-stimulated, 4 h; 380,000 compounds, 0.35% hits; inhibition, % at 9.99 µM;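 active = drop in luminescence signal, shown as inhibition above about 50% in the replicate tests, limit read from the data, passing the limit was not always enough; inconclusive = probably only some replicates passing the limit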;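 note: agonist challenge used bursicon conditioned medium at about half maximal strength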
# TROY NFkB inh: TROY signaling inhibition. Q293 LMP1-TROYcd NF-kB luciferase reporter, 4 h. AID 1347056. 360,000 compounds, 0.98% hits. inhibition, % at 10 µM;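 active = compounds whose plate-normalised and pattern-corrected inhibition of the luciferase reporter signal at the single screening dose is 50% or more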
# LMP1 NFkB inh: reduces LMP1-driven NF-kappaB luciferase signal; LMP1-induced NF-kappaB luciferase reporter cells, luminescence; inhibition, % at 12.5 µM; 350,000 compounds, 0.69% hits; AID 504558; in the data active = inhibition above about 41%; inconclusive = no clear call, values can overlap the other calls
# TWEAK Fn14 block: blocks TWEAK-Fn14 interaction in a reporter cell assay; TWEAK-stimulated Fn14 reporter cells, luciferase luminescence, 8 h; inhibition, % at 10 µM; 360,000 compounds, 2% hits; AID 1159606; in the data active = inhibition above about 50%
# PAX8 inh HTS: lowers PAX8-driven luciferase in RMG-I cells; RMG-I TPO-luciferase reporter, SteadyGlo, 24 h; inhibition, % at 12.6 µM; 360,000 compounds, 1.2% hits; AID 652154;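 active = mean replicate inhibition at least 60% with every replicate also reaching 60%; inconclusive = only one of the two criteria is met; inactive = mean below 60% and not all replicates reaching 60%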;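 note: luciferase light reporting Pax8 driven TPO promoter activity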
# A number is an active result; . = inactive; ? = inconclusive; / = no result given. The list is not random: actives were taken first. Their share in the collection is about 3.2%.
SMILES,EWS-Fli block,LGR2 antag,TROY NFkB inh,LMP1 NFkB inh,TWEAK Fn14 block,PAX8 inh HTS
O=C(/C=C/c1ccc2c(c1)OCO2)c1c(O)n(CCC2=CCCCC2)c(=O)[nH]c1=O,.,/,.,.,51,.
O=C(Cc1ccccc1)N1CCCCN2[C@H](CO)[C@@H](c3ccc(C#Cc4ccccc4)cc3)[C@H]2C1,/,.,/,/,/,.
COc1cc2c(cc1OC)C(C1c3cc4c(cc3CCN1C)OCO4)OC2=O (centres undefined),.,.,.,.,.,.
Cc1nc2ccccc2n1C1CCN(Cc2nnnn2CCc2ccccc2)CC1,/,/,.,47,.,.
CC1CCC(C(C)C)C(OC(=O)Cn2c(COc3ccccc3)[n+](C)c3ccccc32)C1 (centres undefined),.,.,.,.,.,91
Cc1cccc(S(=O)(=O)N2[C@@H]3c4ccc(-c5ccccc5)c(=O)n4C[C@H]2[C@H](CO)[C@H]3C(=O)O)c1,.,.,/,/,/,.
COc1ccc(CC2C(=O)NC(C)C(=O)N(C)C3C(=O)N(C)C(Cc4ccc(O)c(c4)Oc4ccc(cc4)C3O)C(=O)NC(C)C(=O)NC(C)C(=O)N2C)cc1 (centres undefined),.,99,87,85,102,110
CCOC(=O)[C@@H]1[C@@H]2NC(=S)N(C)[C@@]1(C)Oc1ccccc12,.,/,/,/,/,.
CCn1c(O)c(C=Nc2ccc(S(N)(=O)=O)cc2)c(=O)[nH]c1=S,/,.,52,.,.,.
COc1ccc(-c2ccc([C@H]3[C@@H](CO)N4CCCCN(C(=O)Cc5ccccc5)C[C@@H]34)cc2)cc1,/,.,/,/,/,.
Cc1cc(C)cc(N2C(=O)NC(=O)/C(=C/c3cccn3-c3ccc(Cl)cc3)C2=O)c1,.,?,69,.,104,.
C[C@]12CC[C@@H]3c4ccc(O)c(O)c4CC[C@H]3[C@@H]1CC[C@@H]2O,.,.,.,.,55,.
O=C(Cc1ccccn1)N1CCCCN2[C@H](CO)[C@H](c3ccc(C#Cc4ccccc4)cc3)[C@H]2C1,.,.,/,/,/,.
C[C@]12CC[C@H]3C(CCC4(O)CC(O)CC[C@]34C=O)C1=CC[C@H]2c1ccc(=O)oc1 (some centres undefined),.,.,.,.,.,.
CCOC(=O)[C@]12Cc3cc(OC)ccc3[C@H]1N(C)C(=O)c1cc(OC)ccc12,.,?,.,/,.,.
COc1cc2c(ccc3c4cc(OC)c(OC)cc4c[n+](C)c23)cc1O,.,.,.,.,.,75
O=C(Cc1ccncc1)N1CCCCN2[C@H](C1)[C@H](c1ccc(C#CC3(O)CCCC3)cc1)[C@@H]2CO,/,.,/,/,/,.
O=C(O)[C@@H]1[C@@H](CO)[C@@H]2Cn3c(ccc(-c4ccccc4)c3=O)[C@H]1N2S(=O)(=O)c1ccccc1F,.,.,/,/,/,.
CCOC(=O)[C@]12Cc3ccccc3[C@H]1N(C(C)C)C(=O)c1ccccc12,.,?,.,/,.,.
COc1ccc(C(c2nnnn2Cc2ccccc2)N2CCC(n3c(=O)[nH]c4ccccc43)CC2)cc1 (centres undefined),.,.,.,/,.,89
CC(C)(C)n1nnnc1C(CCc1ccccc1)N1CCC(n2c(=O)[nH]c3ccccc32)CC1 (centres undefined),.,.,.,/,.,.
C/C=C/c1ccc([C@@H]2[C@H](CO)N3CCCCN(C(=O)Cc4cccnc4)C[C@@H]23)cc1,.,.,/,/,/,.
O=c1[nH]c2ccccc2n1C1CCN(C(CCc2ccccc2)c2nnnn2Cc2ccccc2)CC1 (centres undefined),.,99,71,/,94,108
CC1Oc2cc3c(-c4c(O)cc(O)c5c(O)c6c(cc45)OC(C)C(C)C6=O)c(O)cc(O)c3c(O)c2C(=O)C1C (centres undefined),/,/,.,.,68,/
COC(=O)[C@@H]1[C@@H](CO)[C@@H]2Cn3c(ccc(-c4cccc(OC)c4)c3=O)[C@H]1N2C(=O)c1cnccn1,.,.,/,/,/,.
SMILES,EWS-Fli block,LGR2 antag,TROY NFkB inh,LMP1 NFkB inh,TWEAK Fn14 block,PAX8 inh HTS
Cc1ccc(C(=O)C2CN3CCC2CC3)cc1 (centres undefined),/,/,/,.,84,/
COc1cccc(-c2ccc([C@@H]3[C@@H](CO)N4CCCCN(C(=O)Cc5ccncc5)C[C@H]34)cc2)c1,/,.,/,/,/,.
O=C(O)CCC(=O)NCCC1=c2ccccc2=N/C1=C\c1c(O)n(Cc2ccc(F)cc2)c(=S)[nH]c1=O,.,.,.,.,.,62
CSCCC(c1nnnn1C1CCCC1)N1CCC(n2c(=O)[nH]c3ccccc32)CC1 (centres undefined),.,.,.,/,.,.
Cc1ccccc1-c1ccc([C@@H]2[C@H]3CN(C(=O)Cc4ccccn4)CCCCN3[C@H]2CO)cc1,.,.,/,/,/,.
C=Cc1cc(OC)c2c(c1)c(=O)oc1c2cc(OC)c2c(O)ccc(C3OC(C)C(O)C(C)(O)C3O)c21 (centres undefined),.,/,.,88,91,89
CC12CC[C@H]3[C@@H](CCC4(O)C[C@H](O)CCC34/C=N/NC(=O)c3ccccc3[N+](=O)[O-])C1(O)CCC2C1=CC(=O)OC1 (some centres undefined),.,.,.,.,.,.
CC(=O)N(C)C1=Nc2ccc(Cl)cc2C(c2ccccc2)=[N+]([O-])C1,.,.,.,70,.,.
CSCCC(c1nnnn1Cc1ccccc1)N1CCC(n2c(=O)[nH]c3ccccc32)CC1 (centres undefined),.,.,.,/,.,97
COC(=O)C1=C(c2ccc(F)cc2OCc2ccccc2)C[C@@H]2CC[C@H]1N2C(=O)NCc1ccc(C)cc1,.,.,.,.,.,102
COC(=O)[C@H]1[C@H](CO)[C@H]2Cn3c(ccc(C4=CCCC4)c3=O)[C@@H]1N2Cc1ccccn1,.,.,/,/,/,/
CN1C[C@H](CNC(=O)OCc2ccccc2)C[C@@H]2c3cccc4c3c(cn4C)C[C@H]21,.,/,.,.,60,.
COc1ccc(C#Cc2ccc([C@@H]3[C@@H](CO)N4CCCCN(C(=O)Cc5cccnc5)C[C@H]34)cc2)cc1,.,.,/,/,/,.
COC(=O)[C@@H]1[C@@H](CO)[C@@H]2Cn3c(ccc(-c4ccccc4F)c3=O)[C@H]1N2Cc1ccncc1,.,.,/,/,/,.
COC(=O)[C@H]1[C@H](CO)[C@H]2Cn3c(ccc(-c4ccccc4)c3=O)[C@@H]1N2C(=O)c1ccccc1F,.,.,/,/,/,/
